These results are taken from PubChem BioAssay (EPA / NIEHS).

Holding throughout (conditions): mRNA level, 48 h; actives raise or lower the signal
Read-out in experiment [1]: Potassium channel subfamily K member 1 (KCNK1), KCNK1 (gene 3775)
Kind of experiment: LTEA_HepaRG_KCNK1: Life Technologies and Expression Analysis (LTEA) Assay for Potassium channel subfamily K member 1 (KCNK1) using HepaRG (AID 2283511). The gist of the method:
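HepaRG, 48 h exposure, 8-pt half-log series top 100 uM, 0.5% DMSO vehicle, duplicates. Readout: KCNK1 transcript by qRT-PCR (Fluidigm array), housekeeping-normalized; bidirectional curve fit relative to DMSO baseline.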

Read-out in experiment [2]: Keratin 19 (KRT19), KRT19 (gene 3880)
Nature of the experiment: LTEA_HepaRG_KRT19: Life Technologies and Expression Analysis (LTEA) Assay for Keratin 19 (KRT19) using HepaRG (AID 2283512). The method, boiled down:
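KRT19 transcript levels, measured by Fluidigm qRT-PCR against three housekeeping genes, are fitted for gain or loss of signal relative to DMSO. Human HepaRG cells receive test chemicals (top 100 uM, half-log steps, 0.5% DMSO) for 48 hours.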

Read-out in experiment [3]: Lipase C (LIPC), LIPC (gene 3990)
Nature of the experiment: LTEA_HepaRG_LIPC: Life Technologies and Expression Analysis (LTEA) Assay for Lipase C (LIPC) using HepaRG (AID 2283514). The method, boiled down: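 HepaRG, 48 h exposure, 8-pt half-log series from 100 uM in 0.5% DMSO, duplicates. Readout: LIPC mRNA by Fluidigm qRT-PCR, housekeeping-normalized (ACTB/GAPDH/POLR2A). Gain or loss fitted bidirectionally against DMSO baseline.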

Read-out in experiment [4]: Lipoprotein lipase (LPL), LPL (gene 4023)
Nature of the experiment: LTEA_HepaRG_LPL: Life Technologies and Expression Analysis (LTEA) Assay for Lipoprotein lipase (LPL) using HepaRG (AID 2283515). The gist of the method:
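HepaRG, 48 h exposure, 8-pt half-log dilutions from 100 uM, 0.5% DMSO vehicle, duplicates; qRT-PCR (Fluidigm array) of LPL mRNA vs housekeeping genes; bidirectional curve fit relative to DMSO baseline.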

Read-out in experiment [5]: MicroRNA 122 (MIR122), gene 406906
Nature of the experiment: LTEA_HepaRG_MIR122: Life Technologies and Expression Analysis (LTEA) Assay for MicroRNA 122 (MIR122) using HepaRG (AID 2283516). Further: the transcript read is the microRNA miR-122. The method, boiled down:
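qRT-PCR read-out (TaqMan, Fluidigm array), normalized to three housekeeping genes; HepaRG cells dosed 48 h at 8 concentrations up to 100 uM in 0.5% DMSO, duplicate; gain or loss fitted against DMSO baseline.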

Read-out in experiment [6]: matrix metalloproteinase-10 (MMP10), MMP10 (gene 4319)
Kind of experiment: LTEA_HepaRG_MMP10: Life Technologies and Expression Analysis (LTEA) Assay for matrix metalloproteinase-10 (MMP10) using HepaRG (AID 2283517). The gist of the method:
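Transcript levels come from Fluidigm qRT-PCR normalized to three housekeeping genes, with curves fitted bidirectionally against 0.5% DMSO. Human HepaRG cells were dosed for 48 hours at concentrations up to 100 uM.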

Read-out in the next experiment: MYC, MYC (gene 4609)
Nature of the experiment: LTEA_HepaRG_MYC: Life Technologies and Expression Analysis (LTEA) Assay for MYC using HepaRG (AID 2283518). The method, boiled down:
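HepaRG, ~100,000 cells/well, collagen I; 48 h plating; serum-free induction medium; 48 h dosing, duplicate, 100 uM top, half-log, 0.5% DMSO; total RNA → qRT-PCR MYC; gain/loss fit vs DMSO.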

Read-out in experiment [7]: matrix metalloproteinase-3 (MMP3), MMP3 (gene 4314)
Nature of the experiment: LTEA_HepaRG_MMP3: Life Technologies and Expression Analysis (LTEA) Assay for matrix metalloproteinase-3 (MMP3) using HepaRG (AID 2283519). The gist of the method: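 qRT-PCR read-out of MMP3 mRNA (normalised to three housekeeping genes) in HepaRG liver cells after 48 h chemical exposure; 8-point half-log series, top 100 uM, 0.5% DMSO vehicle. Bidirectional curve fitting against DMSO baseline.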

Read-out in experiment [8]: Paternally Expressed 10 (PEG10), PEG10 (gene 23089)
Kind of experiment: LTEA_HepaRG_PEG10: Life Technologies and Expression Analysis (LTEA) Assay for Paternally Expressed 10 (PEG10) using HepaRG (AID 2283520).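 On AC50: differentiated HepaRG human liver cells in serum-free induction medium with 0.5% DMSO; PEG10 transcript by qRT-PCR normalised to ACTB GAPDH and POLR2A.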 The method, boiled down: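 qRT-PCR read-out: PEG10 mRNA normalised to three housekeeping genes, fitted bidirectionally against 0.5% DMSO vehicle. HepaRG cells received test chemicals for 48 h in serum-free induction medium, 8 points, top 100 uM, half-log steps.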

Read-out in experiment [9]: JUN Transcription Factor, JUN (gene 3725)
Nature of the experiment: LTEA_HepaRG_JUN: Life Technologies and Expression Analysis (LTEA) Assay for JUN Transcription Factor using HepaRG (AID 2283513). The method, boiled down:
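HepaRG, 48 h exposure, 8-pt half-log series top 100 uM, 0.5% DMSO, duplicate. JUN mRNA by qRT-PCR (Fluidigm), housekeeping-normalized (ACTB/GAPDH/POLR2A); bidirectional curve fit vs DMSO baseline.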

As a reminder, the AC50 is the concentration giving half of the maximal activity seen.

Activity calls are given as the source filed them. How the source made its calls: active means hit-call score of the fitted dose curve at least 0.9, where 1 is the maximum; inactive means score below 0.9.

With `CCCCCCC(=O)O`, the result in experiment [1], in experiment [2], in experiment [3], in [4], in experiment [5] and in experiment [6] was inactive. The outcome with MYC, MYC (gene 4609) is “inactive”; in [7], “inactive”; in [8], “inactive”.

Take `CC[C@H](c1ccc(O)cc1)[C@@H](CC)c1ccc(O)cc1`: the half-maximal activity concentration (AC50) in experiment [2] is 90.8 µM (active); in experiment [9], 96.5 µM (active); in experiment [4], 75.7 µM (active). For the same molecule, the outcome in [3] was “inactive”; in experiment [5], “inactive”; in experiment [6], “inactive”; with MYC, MYC (gene 4609) it was “inactive”; in experiment [7] it was “inactive”; in experiment [8], “inactive”.

For `CCC(C)(C)C1CCC(O)CC1` (stereo not drawn), the outcome in experiment [2] is “inactive”; in [3], “inactive”; in [4] it was “inactive”; in [5], “inactive”; in experiment [6], “inactive”; with MYC, MYC (gene 4609) it was “inactive”. The outcome in experiment [7] and in experiment [8] was inactive.

Take `CC(C)(C)CC(C)(C)c1ccc(O)c(-n2nc3ccccc3n2)c1`: the outcome in experiment [2] is “inactive”; in experiment [3], “inactive”; in experiment [4], “inactive”; in experiment [5], “inactive”; in experiment [6], “inactive”; with MYC, MYC (gene 4609) it was “inactive”. The molecule was classed as inactive in experiment [7] and in experiment [8].

In the case of `CN(C)C=O`, the outcome in experiment [2], in experiment [9], in [3], in experiment [4], in experiment [5] and in [6] was inactive. Besides, the outcome in the experiment with MYC, MYC (gene 4609) was “inactive”; in [7], “inactive”; in experiment [8] it was “inactive”.

In the case of `CCCCOCCO`, the outcome in experiment [2] is “inactive”; in [3] it was “inactive”; in experiment [4], “inactive”; in experiment [5] it was “inactive”; in experiment [6], “inactive”; with MYC, MYC (gene 4609) it was “inactive”. Further, the outcome in experiment [7] and in experiment [8] was inactive.

Take `OC1CCC(C2CCCCC2)CC1` (stereo not drawn): the outcome is “inactive” in experiment [2]; “inactive” in experiment [3]; “inactive” in [4]; “inactive” in experiment [5]; “inactive” in experiment [6]; “inactive” in the experiment with MYC, MYC (gene 4609). The call in experiment [7] and in experiment [8] was inactive.

`Oc1cc2ccccc2c2ccccc12`: the AC50 is 27.1 µM (active) in [2], 50 µM (active) in experiment [4] and 50 µM (active) in experiment [8]. Moreover, the outcome in experiment [9] was “inactive”; in experiment [3] it was “inactive”; in experiment [5], “inactive”; in [6], “inactive”; with MYC, MYC (gene 4609) it was “inactive”; in experiment [7] it was “inactive”.

As for `CCCCCCCCCCCCN1CCCC1=O`, the outcome in [2] is “inactive”; in experiment [3], “inactive”; in experiment [4], “inactive”; in experiment [5], “inactive”; in experiment [6] it was “inactive”; with MYC, MYC (gene 4609), “inactive”. Also, the result in [7] and in experiment [8] was inactive.

In the case of `Oc1cccc(O)c1`, the result in experiment [2], in experiment [9], in experiment [3], in [4], in [5] and in experiment [6] was inactive. The outcome in the experiment with MYC, MYC (gene 4609) was “inactive”; in [7] it was “inactive”; in experiment [8], “inactive”.

On to `C#C[C@]1(O)CC[C@H]2[C@@H]3CCC4=CC(=O)CC[C@@H]4[C@H]3CC[C@@]21C`, for which the outcome was “inactive” in experiment [2]; “inactive” in experiment [3]; “inactive” in experiment [4]; “inactive” in experiment [5]; “inactive” in experiment [6]; “inactive” with MYC, MYC (gene 4609). For the same molecule, the AC50 in experiment [7] is 7.81 µM (active); in [8], 0.321 µM (active).

Regarding `Cc1cc(C)c(O)c(C)c1`, the outcome in [2] is “inactive”; in [3], “inactive”; in [4], “inactive”; in experiment [5], “inactive”; in experiment [6], “inactive”; with MYC, MYC (gene 4609), “inactive”. In addition, the outcome in experiment [7] and in experiment [8] was inactive.

On to `CCC(=C(c1ccc(O)cc1)c1ccc(OCCN(C)C)cc1)c1ccccc1`, for which the result in experiment [2], in experiment [3], in experiment [4], in experiment [7] and in experiment [8] was inactive. The AC50 in [5] was 88.8 µM (active); in experiment [6], 72.4 µM (active); in the experiment with MYC, MYC (gene 4609), 77.7 µM (active).

In the case of `CC[C@H](C)[C@@H](C(=O)O)n1sc2ccccc2c1=O`, the outcome in [2] is “inactive”; in experiment [3], “inactive”; in experiment [4], “inactive”; in experiment [5], “inactive”; in [6], “inactive”; in the experiment with MYC, MYC (gene 4609), “inactive”. Besides, the result in experiment [7] and in experiment [8] was inactive.

Consider `CCCCCCCCC(=O)O`, for which the outcome is “inactive” in experiment [2]; “inactive” in experiment [3]; “inactive” in experiment [4]; “inactive” in experiment [5]; “inactive” in experiment [6]; “inactive” in the experiment with MYC, MYC (gene 4609). The call in experiment [7] and in experiment [8] was inactive.

In the case of `c1ccc2c(c1)Cc1ccccc1-2`, the outcome is “inactive” in [2]; “inactive” in experiment [3]; “inactive” in experiment [4]; “inactive” in [5]; “inactive” in [6]; “inactive” with MYC, MYC (gene 4609). Moreover, the result in experiment [7] and in experiment [8] was inactive.
